Autofluor counter: flagged as autofluorescent in microsphere protease counterscreen | 360,000 compounds, 3.1% hits | fluorescence intensity (no concentration beside the values) | compound autofluorescence counterscreen, microsphere flow cytometry; active compounds read high; in the data active = fluorescence intensity above about 16000; inconclusive = no clear call, values can overlap the other calls
BoNT F protease: BoNT/F light chain protease inhibitors, primary screen, biochemical, flow cytometry, MLPCN library. Botulinum neurotoxin type F light chain protease (Clostridium botulinum). Multiplex microsphere protease cleavage assay. inhibition, % at 10 µM. 360,000 compounds, 0.22% hits; in the data active = inhibition above about 35%, passing the limit was not always enough; inconclusive = no clear call, values can overlap the other calls; also: plate controls were buffer without enzyme for full effect and enzyme alone for no effect
Anthrax LF inh2: Bacillus anthracis LF protease inhibitors, primary screen, biochemical, multiplex microsphere, MLPCN library; Lethal factor (Bacillus anthracis), P15917; multiplex microsphere protease cleavage assay; inhibition, % at 10 µM; 360,000 compounds, 0.12% hits; also: plate controls were buffer without enzyme for full effect and enzyme alone for no effect
Target sequence (P15917 whole entry, looked up): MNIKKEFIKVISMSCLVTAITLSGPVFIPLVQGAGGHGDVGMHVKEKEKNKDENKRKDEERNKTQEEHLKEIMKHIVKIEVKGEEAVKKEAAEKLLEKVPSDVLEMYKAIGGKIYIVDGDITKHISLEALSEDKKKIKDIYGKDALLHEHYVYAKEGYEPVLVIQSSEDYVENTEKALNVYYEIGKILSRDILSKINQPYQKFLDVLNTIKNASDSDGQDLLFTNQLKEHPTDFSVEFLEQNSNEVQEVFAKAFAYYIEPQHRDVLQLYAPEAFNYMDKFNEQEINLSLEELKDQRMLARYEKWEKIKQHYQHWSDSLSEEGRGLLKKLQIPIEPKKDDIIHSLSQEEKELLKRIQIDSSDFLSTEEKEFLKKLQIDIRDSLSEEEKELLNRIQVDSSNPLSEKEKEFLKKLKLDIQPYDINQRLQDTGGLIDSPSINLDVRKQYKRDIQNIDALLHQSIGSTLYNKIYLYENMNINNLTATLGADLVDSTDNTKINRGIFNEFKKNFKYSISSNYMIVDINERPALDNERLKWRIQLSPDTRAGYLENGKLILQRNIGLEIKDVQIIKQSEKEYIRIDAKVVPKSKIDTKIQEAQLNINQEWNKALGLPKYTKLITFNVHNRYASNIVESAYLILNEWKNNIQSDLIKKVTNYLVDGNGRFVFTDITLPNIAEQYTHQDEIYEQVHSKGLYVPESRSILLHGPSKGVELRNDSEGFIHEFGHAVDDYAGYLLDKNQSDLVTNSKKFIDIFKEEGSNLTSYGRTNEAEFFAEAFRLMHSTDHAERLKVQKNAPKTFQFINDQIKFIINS
BoNT-A LC inh2: BoNT/A light chain protease inhibitors, primary screen, biochemical, flow cytometry, MLPCN library. Botulinum neurotoxin type A light chain protease (Clostridium botulinum A str. ATCC 3502). multiplex microsphere protease substrate cleavage. inhibition, % at 10 µM. 360,000 compounds, 0.17% hits; also: plate controls were buffer without enzyme for full effect and enzyme alone for no effect
An asterisk follows results filed as active; ? = inconclusive. In the library only some 3.5% were active in any assay of this set; here they are far more common. Rule as the data show it, unless noted: active = inhibition above about 30%; inconclusive = no clear call, values can overlap the other calls; inactive = below that.

SMILES | Autofluor counter | BoNT F protease | Anthrax LF inh2 | BoNT-A LC inh2
Cc1cc(C)c(C(=O)N2CCC3(CC2)OCCO3)c(C)c1 | 3972 | 26 | 5 | -2
Cc1ccc(C(CC(=O)N2CCNCC2)c2ccccc2)c(O)c1C (stereo unspecified) | 2861 | -15 | 0 | 0
O=C(CSc1ccc2ccccc2n1)N1CCC(c2noc3ccc(F)cc23)CC1 | 22244* | -10 | 0 | -8
Cc1ccc(-n2nnnc2SCC(=O)NCCC2=CCCCC2)c(C)c1 | 20542* | 0 | 0 | 0
CCN(CC)CCN1C(=O)c2oc3ccccc3c(=O)c2C1c1ccc(F)cc1 (stereo unspecified) | 21092* | -3 | -4 | -2
C=CCn1c(COc2ccc(F)cc2)nnc1SCC(=O)N1CC(=O)Nc2ccccc21 | 21515* | -4 | 1 | -4
COc1ccc(OC)c(N2C(=O)C(Cl)=C(N3CCCCC3)C2=O)c1 | 21020* | 9 | 2 | 9
COC(=O)c1sccc1S(=O)(=O)Nc1ccc(C(O)(C(F)(F)F)C(F)(F)F)cc1 | 3813 | 1 | -2 | 0
O=C(Cc1cccc(NC(=O)C2CCCN(C(=O)CCc3ccccc3)C2)c1)Nc1cccc(C(=O)N2CCCCC2)c1 (stereo unspecified) | 3676 | 1 | 0 | 0
CC(C)C(C)NC(=O)COc1ccc(-c2ccccc2)cc1 (stereo unspecified) | 3076 | -2 | 0 | -1
CCc1nc2c(OCC(=O)c3ccc(Cl)cc3Cl)cccn2c1N(C)C(=O)c1cccs1 | 2730 | 6 | 0 | 0
OC(c1ccccc1)(c1nc(-c2ccc(Cl)cc2)cs1)C(F)(F)F (stereo unspecified) | 2909 | -4 | -4 | 0
O=C(CCl)Nc1ccccc1Sc1ccc(Cl)cc1 | 20704* | -5 | 1 | -3
COc1ccc(-c2nnc3n2N=C(C)CS3)cc1 | 23552* | -1 | -1 | ?
Brc1cccc(-c2cnc3n2CCCCC3)c1 | 2419 | 6 | 1 | 0
COCCn1c(SCC(=O)Nc2ccc(S(N)(=O)=O)cc2)nc2ccccc21 | 2633 | -6 | -2 | -1
COc1ccc(C(=O)Nc2cc(C)on2)cc1 | 16745* | 2 | -2 | 0
CC1CCN(C(=O)c2ccc(NS(C)(=O)=O)cc2)CC1 | 19949* | 0 | 1 | ?
CCOC(=O)c1cnn(-c2cccc(Cl)c2)c1N | 16767* | -4 | -3 | -2
C[C@@H]1CN([C@H](C)CO)C(=O)c2cc(Br)cnc2O[C@@H]1CN(C)C(=O)Cc1ccccc1 | 3990 | -4 | -2 | 0
CCOC(=O)C1(C)CCN1C(=O)c1ccccc1 (stereo unspecified) | 3560 | -3 | 0 | 0
COC(=O)c1ccc(Cl)c(NC(=O)CN2CCOCC2)c1 | 2852 | -2 | -1 | 1
CC1(C2CC2)NC(=O)N(CC(=O)Nc2ccc(OC(F)F)cc2)C1=O (stereo unspecified) | 3834 | -4 | -2 | 0
COc1nc(-c2cccs2)cc(-c2ccc(C)cc2)c1C#N | 21880* | 5 | -3 | 5
COc1ccc(C(C)n2c(C)c3c(C)nnc(C)c3c2C)cc1 (stereo unspecified) | 16371* | -5 | -1 | 3
SMILES | Autofluor counter | BoNT F protease | Anthrax LF inh2 | BoNT-A LC inh2
NS(=O)(=O)c1ccc(NC(=O)CSc2ncccn2)cc1 | 6525 | -10 | -2 | -1
CCOc1ccc(NC2=C(Cl)C(=O)N(C3CCCCC3)C2=O)cc1 | 2463 | -11 | -4 | 1
COc1ccc(-c2nnc3ccc(SCC(=O)NCc4ccco4)nn23)cc1 | 8467 | 7 | 3 | 0
Cc1cc(C2C(C#N)=C(N)SC(N)=C2C#N)c(C)s1 | 4324 | 40* | 13 | 18
CCCCn1nnnc1C(c1ccc(OC)cc1)N1CCN(C/C=C/c2ccccc2)CC1 (stereo unspecified) | 6162 | -1 | -6 | 0
CCOCC(=O)Nc1cc(-c2cn3cccnc3n2)ccc1C | 22267* | -6 | -2 | ?
Cn1cccc1Cc1nnc(SCC(=O)NCC2CCCO2)n1CCc1ccccc1 (stereo unspecified) | 22577* | 2 | -8 | ?
CCOC(=O)C1CCN(C(=O)CSc2cc(=O)n(CC)c3ccccc23)CC1 | 16952* | -6 | 0 | -3
Clc1ccc(Cn2nnc(-c3ccc(N4CCOCC4)cc3)n2)cc1 | 12804 | -17 | -8 | -2
CC(Nc1nc(-c2ccccc2)nc2ccccc12)c1ccccc1 (stereo unspecified) | 6147 | -1 | -1 | 0
COc1cc(OC)c(NS(=O)(=O)c2cc(C(=O)NCCCN3CCOCC3)ccc2C)cc1Cl | 3653 | 4 | 2 | 0
O=C(CSc1nnc2scc(-c3ccccc3)n12)NCc1ccco1 | 2054 | -7 | -2 | 0
COc1ccc(/C=C2/SC(=S)N(Cc3ccccc3)C2=O)cc1O | 2980 | 16 | 0 | 18
CCOC(=O)c1c(C)n(C)c2ccc(OCC(O)Cn3c(C)nc4ccccc43)cc12 (stereo unspecified) | 23462* | -2 | -2 | ?
O=C(c1cccn2c(=O)c3cc(Cl)ccc3nc12)N1CCC2(CC1)OCCO2 | 7986 | -9 | -2 | 0
CCN1CCCc2cc(CN(CCN3CCOCC3)C(=O)Nc3ccc(C)c(C)c3)ccc21 | 20262* | -9 | -2 | -2
CCn1c(=O)cc(SCC(=O)NCCN2CCN(Cc3ccccc3)CC2)c2ccccc21 | 22769* | 0 | -4 | ?
CCOC(=O)N1CCC(NS(=O)(=O)c2ccc3c(c2)oc(=O)n3C)CC1 | 16773* | -1 | 2 | 2
O=S(=O)(c1ccccc1)N1CC2CC(Br)C(Br)CC21 (stereo unspecified) | 2857 | -4 | -4 | 0
COc1ccccc1NC(=O)Cc1noc(CSc2nnc(C)s2)n1 | 22803* | -1 | -1 | 0
CN(C)CCCN1C(=O)c2oc3ccccc3c(=O)c2C1c1cccs1 (stereo unspecified) | 18317* | 7 | -9 | 8
COc1cc(C)c(S(=O)(=O)Nc2ccc(CC(=O)O)cc2)cc1C | 25248* | -8 | -3 | -6
CCN1C(=O)C(CC(=O)N2CCN(C(c3ccccc3)c3ccccc3)CC2)N(CC)C1=O (stereo unspecified) | 16806* | 0 | -2 | -1
COCCN(C(=O)COC(=O)c1nc(Cl)ccc1Cl)c1c(N)n(Cc2ccccc2)c(=O)[nH]c1=O | 4829 | 46* | -2 | 3
CC(C)(C)NC(=S)NCc1cccnc1 | 23776* | -2 | -2 | -2
CCCCn1c(-c2ccoc2C)n[nH]c1=S | 23012* | -2 | -2 | -1
C=CCOc1c(CNc2ccc(C(=O)O)cc2)cccc1OCC | 19846* | 9 | 0 | ?

Source: PubChem BioAssay
